Percent Effect data for four molecules are collected here from ChEMBL document CHEMBL3988442, “University of Dundee, Small-Polar-MMV Screening Library” (2021).

Common to all, as to set-up: scale not given: direction of the effect not stated beside the values
The target in test [1] is Protein translocase subunit SecA (Escherichia coli (strain K12)) (UniProt P10408). The test can be described thus: Assay to Identify E. coli SecA ATPase Inhibitors. It counts as functional. The following applies: 30 µM.
The target of test [2] is T1, Ubiquitin-activating enzyme e1, putative (Leishmania donovani (strain BPK282A1)) (UniProt E9BSI1).
T1 sequence (whole entry): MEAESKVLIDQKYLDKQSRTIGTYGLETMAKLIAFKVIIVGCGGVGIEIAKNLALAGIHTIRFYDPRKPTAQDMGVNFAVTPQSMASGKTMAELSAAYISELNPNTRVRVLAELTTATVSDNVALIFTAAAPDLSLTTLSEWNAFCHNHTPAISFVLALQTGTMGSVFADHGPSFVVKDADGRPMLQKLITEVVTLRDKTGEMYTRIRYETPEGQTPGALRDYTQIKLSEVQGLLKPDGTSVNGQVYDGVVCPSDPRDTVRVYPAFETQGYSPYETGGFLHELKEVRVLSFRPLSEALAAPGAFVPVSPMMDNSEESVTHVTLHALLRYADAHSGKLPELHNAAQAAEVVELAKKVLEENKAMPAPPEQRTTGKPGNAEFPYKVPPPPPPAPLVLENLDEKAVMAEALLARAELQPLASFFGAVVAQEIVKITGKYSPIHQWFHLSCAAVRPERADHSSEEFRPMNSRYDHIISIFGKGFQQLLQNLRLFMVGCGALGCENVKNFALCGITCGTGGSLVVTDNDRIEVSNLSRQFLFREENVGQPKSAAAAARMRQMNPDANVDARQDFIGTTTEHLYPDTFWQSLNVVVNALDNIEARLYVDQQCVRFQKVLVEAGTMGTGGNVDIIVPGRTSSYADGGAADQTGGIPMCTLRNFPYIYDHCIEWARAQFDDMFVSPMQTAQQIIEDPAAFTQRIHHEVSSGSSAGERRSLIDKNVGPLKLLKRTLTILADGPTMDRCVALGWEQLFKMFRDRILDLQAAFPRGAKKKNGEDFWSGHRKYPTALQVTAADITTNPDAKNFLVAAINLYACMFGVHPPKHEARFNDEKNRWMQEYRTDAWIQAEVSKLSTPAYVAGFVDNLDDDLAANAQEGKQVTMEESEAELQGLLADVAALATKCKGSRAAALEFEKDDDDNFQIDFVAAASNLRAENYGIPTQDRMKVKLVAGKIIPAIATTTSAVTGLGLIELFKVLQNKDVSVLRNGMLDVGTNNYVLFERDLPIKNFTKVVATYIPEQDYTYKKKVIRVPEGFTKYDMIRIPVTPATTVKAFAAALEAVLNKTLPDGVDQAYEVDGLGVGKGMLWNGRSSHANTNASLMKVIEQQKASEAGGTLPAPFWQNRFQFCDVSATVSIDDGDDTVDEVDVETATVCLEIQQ
The test can be described thus: Leishmania donovani Ubiquitin Activating Enzyme (LdE1). It counts as functional. The following applies: 30 µM.

In test [3] the target is T2, Aspartate--tRNA(Asp/Asn) ligase (Mycobacterium tuberculosis (strain ATCC 25618 / H37Rv)) (UniProt P9WFW3). Also: in the data most compounds retested in dose-response had high values.
T2 sequence (whole entry): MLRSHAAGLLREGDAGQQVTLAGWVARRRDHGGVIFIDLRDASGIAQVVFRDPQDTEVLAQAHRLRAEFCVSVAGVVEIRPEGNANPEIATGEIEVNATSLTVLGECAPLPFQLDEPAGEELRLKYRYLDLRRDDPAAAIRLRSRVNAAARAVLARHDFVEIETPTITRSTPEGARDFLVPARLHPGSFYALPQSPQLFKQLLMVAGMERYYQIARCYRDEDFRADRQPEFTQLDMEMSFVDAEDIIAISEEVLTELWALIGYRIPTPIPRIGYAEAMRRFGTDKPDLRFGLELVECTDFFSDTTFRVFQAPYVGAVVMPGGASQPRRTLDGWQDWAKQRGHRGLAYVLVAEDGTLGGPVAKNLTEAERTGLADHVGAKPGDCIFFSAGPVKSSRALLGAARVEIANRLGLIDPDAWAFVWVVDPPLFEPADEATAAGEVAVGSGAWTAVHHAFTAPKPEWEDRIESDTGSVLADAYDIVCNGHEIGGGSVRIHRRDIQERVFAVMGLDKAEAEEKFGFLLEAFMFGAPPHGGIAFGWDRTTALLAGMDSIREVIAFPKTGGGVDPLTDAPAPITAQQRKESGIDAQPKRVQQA
The test can be described thus: Assay for Asp RNA synthetase-1 from Mycobacterium tuberculosis. It counts as functional. The following applies: 30 µM.

In test [4] the target is AMP-activated protein kinase, AMPK (Homo sapiens) (UniProt P54646+O43741+P54619+Q9UGJ0+Q9Y478+Q13131+Q9UGI9). The test can be described thus: AMP-dependent Kinase enzyme assay. An in vitro enzyme assay that detects ADP turnover that is directly proportional to AMPK activity. This uses naive AMPK that is activated during the assay with MK-8722. It counts as functional. The following applies: 30 µM.

In test [5] the target is Sialic acid-binding Ig-like lectin 9 (Homo sapiens) (UniProt Q9Y336). The test can be described thus: Hs-Siglec9 ALPHAscreen SOP 20170721. The following applies: 10 µM. In general terms: In Alpha technology, singlet oxygen from a donor bead excites a nearby acceptor bead.
The next test has as its system Trypanosoma cruzi. The test can be described thus: Trypanosoma cruzi phosphomannomutase and mannose-1-phosphate guanylyltransferase assay. The following applies: 10 µM. It counts as functional.
Test [6] concerns the target T3, Arginase-2, mitochondrial (Homo sapiens) (UniProt P78540).
T3 sequence (whole entry): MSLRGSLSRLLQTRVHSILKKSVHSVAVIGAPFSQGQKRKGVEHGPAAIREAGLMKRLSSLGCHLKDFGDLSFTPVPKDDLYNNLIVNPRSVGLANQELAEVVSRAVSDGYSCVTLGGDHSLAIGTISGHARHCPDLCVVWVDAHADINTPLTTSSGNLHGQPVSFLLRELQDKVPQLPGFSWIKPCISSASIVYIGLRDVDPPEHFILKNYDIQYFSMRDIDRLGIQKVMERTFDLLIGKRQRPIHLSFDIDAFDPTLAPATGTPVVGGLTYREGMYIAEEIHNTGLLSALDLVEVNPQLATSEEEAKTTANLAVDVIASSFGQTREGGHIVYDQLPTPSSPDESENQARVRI
The test can be described thus: in vitro enzyme assay to detect the production of urea directly proportional to the activity of Arginase II. Also: in the data most compounds retested in dose-response had high values. It counts as functional. The following applies: 33.3 µM.

For test [7], the target named is T4, Proteasome subunit beta (Trypanosoma cruzi) (UniProt O96673).
T4 sequence (whole entry): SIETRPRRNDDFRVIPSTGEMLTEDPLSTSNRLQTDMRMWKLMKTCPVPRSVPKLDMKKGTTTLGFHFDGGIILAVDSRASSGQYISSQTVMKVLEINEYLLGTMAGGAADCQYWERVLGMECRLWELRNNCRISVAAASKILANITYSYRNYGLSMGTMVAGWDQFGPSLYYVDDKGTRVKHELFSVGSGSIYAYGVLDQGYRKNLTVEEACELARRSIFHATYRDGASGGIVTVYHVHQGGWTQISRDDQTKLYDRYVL
The test can be described thus: Trypanosoma cruzi proteasome chymotrypsin-like activity (TcProtChymo) assay. Also: in the data most compounds retested in dose-response had high values. It counts as functional. The following applies: 9.37 µM.

The species entered for the next test is Homo sapiens. The test can be described thus: To identify inhibition of the IFN signalling (Jak-Stat) pathway via expression of an eGFP reporter gene under the control of an IFN-stimulated response element (ISRE) containing MxA promoter. It counts as functional. The following applies: 30 µM. In general terms: A reporter such as luciferase makes a cellular process visible.

Test [8] has as its target Shiga toxin 2 (Escherichia coli O157:H7) (UniProt P09385+P09386). The test can be described thus: E. coli 0.157:H7 Shiga Toxin SOP - stx2 screening assay. It counts as functional. The following applies: 30 µM.
The target in test [9] is T5, Tyrosyl-tRNA synthetase, putative (Trypanosoma cruzi (strain CL Brener)) (UniProt Q4DSP6).
T5 sequence (whole entry): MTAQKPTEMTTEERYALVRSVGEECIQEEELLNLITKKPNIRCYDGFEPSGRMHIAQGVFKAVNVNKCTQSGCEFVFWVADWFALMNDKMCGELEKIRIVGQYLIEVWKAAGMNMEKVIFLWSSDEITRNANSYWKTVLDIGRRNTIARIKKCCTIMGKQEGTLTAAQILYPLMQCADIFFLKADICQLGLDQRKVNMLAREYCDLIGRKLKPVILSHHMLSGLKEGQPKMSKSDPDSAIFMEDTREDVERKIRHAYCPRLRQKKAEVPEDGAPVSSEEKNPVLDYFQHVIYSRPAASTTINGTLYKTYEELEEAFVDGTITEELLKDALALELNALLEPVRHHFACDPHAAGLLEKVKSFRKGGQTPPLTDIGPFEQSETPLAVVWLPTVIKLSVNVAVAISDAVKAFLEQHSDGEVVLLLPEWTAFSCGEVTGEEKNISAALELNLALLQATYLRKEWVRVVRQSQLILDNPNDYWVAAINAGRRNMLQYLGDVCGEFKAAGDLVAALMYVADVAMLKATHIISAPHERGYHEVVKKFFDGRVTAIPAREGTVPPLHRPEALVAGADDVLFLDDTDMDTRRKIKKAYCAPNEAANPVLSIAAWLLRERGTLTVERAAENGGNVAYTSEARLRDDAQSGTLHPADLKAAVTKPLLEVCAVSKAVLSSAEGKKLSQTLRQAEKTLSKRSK
The test can be described thus: Trypanosoma cruzi tyrosyl tRNA synthetase (TcYRS) _High Tyrosine SOP. Also: in the data most compounds retested in dose-response had high values. It counts as functional. The following applies: 30 µM.

For test [10], the target named is T5, Tyrosyl-tRNA synthetase, putative (Trypanosoma cruzi (strain CL Brener)). The test can be described thus: Trypanosoma cruzi tyrosyl tRNA synthetase (TcYRS) SOP. It counts as functional. The following applies: 30 µM.
The target in test [11] is Chromo domain-containing protein 1 (Saccharomyces cerevisiae (strain ATCC 204508 / S288c) (Baker's yeast)) (UniProt P32657). The test can be described thus: ScCHD-1 Enzyme Inhibition Assay. Also: in the data most compounds retested in dose-response had high values. It counts as functional. The following applies: 30 µM.

For some of these results: Potency and affinity values are given separately.

Protein translocase subunit SecA (Escherichia coli (strain K12)), sequence (P10408 whole entry): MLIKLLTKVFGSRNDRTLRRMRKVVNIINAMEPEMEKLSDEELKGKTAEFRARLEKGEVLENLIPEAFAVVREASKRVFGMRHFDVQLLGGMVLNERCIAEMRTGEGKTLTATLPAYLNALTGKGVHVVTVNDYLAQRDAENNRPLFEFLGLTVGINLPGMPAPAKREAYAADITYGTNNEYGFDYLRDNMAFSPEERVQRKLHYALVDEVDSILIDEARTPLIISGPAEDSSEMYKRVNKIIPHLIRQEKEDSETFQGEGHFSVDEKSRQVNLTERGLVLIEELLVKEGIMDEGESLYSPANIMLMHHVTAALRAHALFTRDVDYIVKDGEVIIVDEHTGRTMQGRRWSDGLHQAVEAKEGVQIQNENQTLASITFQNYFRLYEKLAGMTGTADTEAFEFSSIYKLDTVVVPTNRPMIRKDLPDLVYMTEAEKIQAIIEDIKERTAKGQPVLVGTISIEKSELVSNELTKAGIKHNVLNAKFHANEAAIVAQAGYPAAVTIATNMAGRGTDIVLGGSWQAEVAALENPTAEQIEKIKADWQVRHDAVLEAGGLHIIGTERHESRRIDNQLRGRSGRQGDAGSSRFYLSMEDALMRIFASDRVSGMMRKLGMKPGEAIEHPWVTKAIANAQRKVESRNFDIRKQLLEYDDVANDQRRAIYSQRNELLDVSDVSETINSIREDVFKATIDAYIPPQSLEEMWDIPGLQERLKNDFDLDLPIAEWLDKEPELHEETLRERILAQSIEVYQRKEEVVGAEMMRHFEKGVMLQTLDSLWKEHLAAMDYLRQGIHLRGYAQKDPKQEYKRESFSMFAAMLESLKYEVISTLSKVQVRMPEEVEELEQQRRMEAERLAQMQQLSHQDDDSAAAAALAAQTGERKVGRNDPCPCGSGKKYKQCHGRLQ
Sialic acid-binding Ig-like lectin 9 (Homo sapiens), sequence (Q9Y336 whole entry): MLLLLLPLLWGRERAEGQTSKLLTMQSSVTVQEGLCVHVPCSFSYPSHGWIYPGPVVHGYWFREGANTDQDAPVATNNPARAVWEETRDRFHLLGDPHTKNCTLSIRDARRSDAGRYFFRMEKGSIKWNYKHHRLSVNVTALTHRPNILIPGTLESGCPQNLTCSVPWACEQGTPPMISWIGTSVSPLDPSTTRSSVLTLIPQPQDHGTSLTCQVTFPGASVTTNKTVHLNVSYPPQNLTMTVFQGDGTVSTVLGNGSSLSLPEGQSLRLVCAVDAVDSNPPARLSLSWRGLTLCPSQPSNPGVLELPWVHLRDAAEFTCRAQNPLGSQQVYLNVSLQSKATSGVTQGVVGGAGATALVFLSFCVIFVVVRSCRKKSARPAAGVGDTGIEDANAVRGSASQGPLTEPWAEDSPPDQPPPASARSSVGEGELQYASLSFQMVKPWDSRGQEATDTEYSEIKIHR
Chromo domain-containing protein 1 (Saccharomyces cerevisiae (strain ATCC 204508 / S288c) (Baker's yeast)), sequence (P32657 whole entry, the tested form may be a part): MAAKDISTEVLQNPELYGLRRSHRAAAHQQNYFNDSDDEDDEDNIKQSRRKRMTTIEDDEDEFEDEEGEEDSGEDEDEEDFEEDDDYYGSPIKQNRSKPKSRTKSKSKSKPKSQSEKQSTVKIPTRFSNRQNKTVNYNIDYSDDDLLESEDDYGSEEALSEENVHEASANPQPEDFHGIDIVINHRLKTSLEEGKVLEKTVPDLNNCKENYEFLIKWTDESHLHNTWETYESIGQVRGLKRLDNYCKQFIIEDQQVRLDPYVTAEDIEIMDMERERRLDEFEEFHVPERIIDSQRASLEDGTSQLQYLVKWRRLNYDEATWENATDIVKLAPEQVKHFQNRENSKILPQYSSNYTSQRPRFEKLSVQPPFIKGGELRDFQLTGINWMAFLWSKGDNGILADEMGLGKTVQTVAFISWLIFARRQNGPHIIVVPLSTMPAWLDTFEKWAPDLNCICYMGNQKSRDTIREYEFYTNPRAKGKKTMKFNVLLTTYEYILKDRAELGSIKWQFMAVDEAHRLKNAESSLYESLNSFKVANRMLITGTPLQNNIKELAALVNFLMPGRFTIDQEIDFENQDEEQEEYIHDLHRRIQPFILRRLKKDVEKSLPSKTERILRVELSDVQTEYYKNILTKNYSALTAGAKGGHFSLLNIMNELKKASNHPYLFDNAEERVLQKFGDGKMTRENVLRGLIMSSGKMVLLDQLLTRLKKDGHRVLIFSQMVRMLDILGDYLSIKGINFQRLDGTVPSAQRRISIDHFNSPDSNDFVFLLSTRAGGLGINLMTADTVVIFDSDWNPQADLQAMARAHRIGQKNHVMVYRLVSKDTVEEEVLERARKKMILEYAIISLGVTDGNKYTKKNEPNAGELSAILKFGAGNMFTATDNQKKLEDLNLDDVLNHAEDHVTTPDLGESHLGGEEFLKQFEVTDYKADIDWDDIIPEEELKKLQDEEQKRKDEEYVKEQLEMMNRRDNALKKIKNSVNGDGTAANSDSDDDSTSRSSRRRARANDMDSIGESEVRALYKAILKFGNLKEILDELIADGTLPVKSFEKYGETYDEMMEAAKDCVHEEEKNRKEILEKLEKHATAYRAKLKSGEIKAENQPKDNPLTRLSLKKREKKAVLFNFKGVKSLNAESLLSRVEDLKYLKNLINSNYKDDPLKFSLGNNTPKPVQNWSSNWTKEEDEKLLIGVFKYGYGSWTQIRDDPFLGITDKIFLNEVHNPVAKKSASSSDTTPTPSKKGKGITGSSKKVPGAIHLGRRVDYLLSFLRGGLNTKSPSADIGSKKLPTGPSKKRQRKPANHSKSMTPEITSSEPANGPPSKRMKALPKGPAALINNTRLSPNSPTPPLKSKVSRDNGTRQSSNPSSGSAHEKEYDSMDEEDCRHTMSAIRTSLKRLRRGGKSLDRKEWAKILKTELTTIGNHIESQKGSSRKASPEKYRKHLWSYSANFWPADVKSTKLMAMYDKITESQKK

For `c1cc(CO[C@@H]2CC[C@H]3[C@H]2OCCN3Cc2ccoc2)ccn1`, the Percent Effect was -1.76% in [1]; 13.5% in test [2]; 9.49% in test [3]; 9.36% in test [4]; -7.31% in test [5]; -1.66% in the test with Trypanosoma cruzi. Besides, the Percent Effect is 2.23% in test [6]; 27.1% in test [7]; 33.2% in the test filed under Homo sapiens; 1.68% in test [8]; 1.08% in [9]; 10.3% in test [10]. The Percent Effect in [11] is 1.36%.

As for `Cc1n[nH]c2c1C(c1ccsc1)SCC(=O)N2` (configuration not stated), the Percent Effect was 0.859% in test [1]; 15.6% in test [2]; 6.57% in test [3]; 7.18% in test [4]; -13.4% in test [5]; -4.24% in the test on Trypanosoma cruzi. Further, the Percent Effect in test [6] was 0.645%; in test [7], 16%; in the test listed under Homo sapiens, 19.9%; in test [8], 1.07%; in [9], 5.29%; in test [10] it was 6.41%. In addition, the Percent Effect in [11] is -7.85%.

For the molecule `CN1CCCC(Cc2cncc(Br)c2)CC1` (configuration not stated), the Percent Effect in test [1] was -3.64%; in test [2], 1.35%; in test [3], -6.03%; in [4] it was 13.7%; in test [5], -1.84%; in the test with Trypanosoma cruzi, 5.73%. For the same molecule, the Percent Effect was 0.232% in test [6]; 9.05% in [7]; -10.1% in the test filed under Homo sapiens; -7.14% in test [8]; 20.4% in test [9]; 22.1% in test [10]. The Percent Effect in test [11] is -20.8%.

In the case of `CN1CCC2(COCc3cnc(N4CCOCC4)nc32)C1` (configuration not stated), the Percent Effect in [1] was -1.86%; in test [2] it was -1.33%; in [3], -1.51%; in [4], 5.52%; in test [5], 4.35%; with Trypanosoma cruzi, -1.18%. The Percent Effect in test [6] was -0.528%; in test [7] it was 5.36%; in the test filed under Homo sapiens, -2.62%; in test [8], -6.09%; in [9], 0%; in [10], -5.13%. In addition, the Percent Effect in test [11] was -1.41%.
